Our source for the growth values is PubChem BioAssay (NCI).

Compounds without any hit were thinned out: in the full panel of roughly 83,000, 20% have a hit.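 Single-dose data. Exposure time 48 hours. Values below 10 considered active.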 Active and inactive are the calls of the source.

The subject of one test is 786-0 renal. Put plainly: NCI-60 one-dose screen, 48 h (100 = growth as untreated, 0 = no growth, -100 = all killed). Conditions: 10 µM unless noted.
Turning to `O=C(Nc1ccc(-n2ccc3c(NC(=O)c4ccccc4)nccc32)cc1)c1ccc(N2CCOCC2)c(C(F)(F)F)c1`, the growth was -26.3% (active).

For `COc1cc(/C=C/c2cc(/C=C/c3ccc(O)c(OC)c3)n(C(=O)Nc3ccc(F)c(Cl)c3)n2)ccc1O`, the growth is -32.9% (active). Same read-out and setting: as for `COc1cc(OC)c2sc(-c3ccc(-n4cncc4-c4ccc(OC)c(N)c4)cc3)nc2c1`, the figure is 79.2% (inactive); as for `COc1ccc(C2=NNC(c3ccc(Oc4nc5c(c(=O)n(C)c(=O)n5C)n4C)c(OC)c3)C2)cc1` (centres undefined), 98.7% (inactive); as for `NS(=O)(=O)c1ccc(CCn2c(SCC(=O)N/N=C/c3cccnc3)nc3ccccc3c2=O)cc1`, 92.4% (inactive).

Consider `O=C(NNC(=O)c1cccc(Cl)c1)c1ccccc1`, for which the growth was 102% (inactive). For `N=c1nc(N2CCCCC2)cc(N)n1O`, the growth was 117% (inactive).

Consider `Cc1ccc(C)c(NC(=O)c2sc3c(=O)[nH]cnc3c2C)c1`, for which the growth is 89.9% (inactive).

Take `C=CCOC(=O)C1=C(C)NC2=C(C(=O)CCC2)C1c1ccc(F)cc1` (centres undefined): the growth is 99.9% (inactive). Still for that read-out and setting: as for `COc1ccc(-c2cnc(-c3ccncc3-c3cccc(OC)c3)o2)cc1`, the figure is 24.8% (inactive). Still for that read-out and setting: as for `O=C(Nc1ccncc1)C(=O)c1cn(S(=O)(=O)c2cccc(Cl)c2F)c2ccccc12`, the figure is 77.3% (inactive); as for `Cc1ccccc1Nc1n[nH]c(Cc2ccccc2)n1`, 105% (inactive). On the same count and under the same terms, as for `Oc1ccccc1-c1nnc(COc2ccc(Cl)cc2Cl)o1`, the figure is 44.7% (inactive). For the compound `CS(=O)(=O)c1ccc(C(=O)N/N=C/c2ccccc2O)cc1`, the growth is 33% (inactive).

Regarding `CCCCCCCCCCCCCCCCCC(=O)OCCCCCCCCCCCCC`, the growth is 119% (inactive). The same measure, in the same setting: in the case of `COc1cc(C2CC(c3ccc(C)cc3)=NN2C=O)ccc1Oc1nc2c(c(=O)n(C)c(=O)n2C)n1C` (centres undefined) it was 110% (inactive); in that of `COc1cc(C2CC(c3ccccc3)=NN2C=O)ccc1Oc1ccnc2cc(Cl)ccc12` (centres undefined), 79.9% (inactive); in that of `NC(N)=N/N=C/c1ccc(Cl)cc1`, 97.1% (inactive). On the same count and under the same terms, in the case of `O=c1c2cc(Cl)ccc2oc2ccc(OCCCCCN3CCCCC3)cc12` it was 35.4% (inactive); in that of `COc1cc(Cl)cc(-c2nn(C(=O)NCCN3CCOCC3)cc2-c2ccncc2)c1`, 61.8% (inactive); in that of `COc1ccc2nc3ccccc3c(NCc3ccc(Cl)cc3)c2c1`, -76.9% (active). In the case of `CN1C(=O)N(C)C2C1NN=c1s/c(=C\c3ccc(C(F)(F)F)cc3)c(=O)n12` (centres undefined), the growth was 25.5% (inactive). Regarding `C=C1C(=O)O[C@H]2[C@H]1CC/C(COC(=O)NCc1cn(C)c3ccccc13)=C\CC[C@@]1(C)O[C@@H]21`, the growth is -87.8% (active). As to `c1csc(-c2cnc3nonc3n2)c1`, the growth was 101% (inactive). Same read-out and setting: as for `Nc1nc(NC2CC2)cc(-c2cccc(Cl)c2Cl)n1`, the figure is 69.2% (inactive).

The test system of another test is COLO 205 colon. Described as above. Conditions: 10 µM unless noted.
With `O=C1/C(=C/c2ccccc2)SC(=Nc2ccccc2)N1Nc1ccccc1`, the growth was 0.201% (active).

As for `COc1cnc2c(c1)C(=O)c1c-2n(CCCNC(C)C)c(=O)c2cc(Cl)ccc12`, the growth was -89.8% (active). On the same count and under the same terms, in the case of `CCSCC1CC(O)(c2ccccc2)C(c2ccccc2)C(c2ccc(F)cc2)O1` (centres undefined) it was -70.2% (active). Turning to `CN1C(=O)C(C2=NNC(c3ccccc3C(=O)O)C2)C(=O)N(C)C1=O` (centres undefined), the growth is 108% (inactive).

In the case of `NC(N)=NC1CCCCC1`, the growth was 118% (inactive). As for `COc1ccc(C(=O)OC2C(OC3C(O)COC(O[C@H]4C[C@H]5[C@@H]6CC=C7C[C@@H](O)CC[C@]7(C)[C@H]6CC[C@]5(C)[C@H]4[C@H](C)C(=O)CCC(C)C)C3OC(C)=O)OCC(O)C2O)cc1` (some centres undefined), the growth was -64.3% (active). The same measure, in the same setting: as for `CC(C)(C)c1ccc(OC(=O)Nc2ccccc2)cc1`, the figure is 119% (inactive). Regarding `CN1C2CCC1/C(=C\c1ccc(F)cc1)C(=O)/C2=C/c1ccc(F)cc1`, the growth was 14.8% (inactive). With `CCCCOC(=O)c1cc(O)c(O)c(O)c1`, the growth was 101% (inactive). As to `CCOC(=O)C1OC2(CCCC2)OC1C(=O)OCC` (centres undefined), the growth is 111% (inactive). Same read-out and setting: in the case of `O=C(Nc1cccc(-n2ccc3c(NC(=O)c4ccccc4)nccc32)c1)c1ccc(N2CCOCC2)c(C(F)(F)F)c1` it was -23.4% (active); in that of `CCN(CC)CCCC(C)Nc1c(-c2ccccc2)cnc2cc(Cl)ccc12` (centres undefined), 85.3% (inactive). `O=C1C=CN2C(=O)CC=CC2[C@@H]1O` (some centres undefined): the growth is 123% (inactive). On to `CC(=O)O[C@@H]1CC2C(C)(C)CCCC2(C)C2=C1C(=O)C(C(C)C)=CC2=O` (some centres undefined), for which the growth was -50.8% (active). With `O=C(Nc1ccc(-n2ccc3c(NC(=O)c4ccccc4)nccc32)cc1)c1ccc(N2CCOCC2)c(C(F)(F)F)c1`, the growth was 16.6% (inactive). Same read-out and setting: in the case of `COc1cc(/C=C/c2cc(/C=C/c3ccc(O)c(OC)c3)n(C(=O)Nc3ccc(F)c(Cl)c3)n2)ccc1O` it was -59.4% (active). In the case of `COc1cc(OC)c2sc(-c3ccc(-n4cncc4-c4ccc(OC)c(N)c4)cc3)nc2c1`, the growth was 111% (inactive).

`COc1ccc(C2=NNC(c3ccc(Oc4nc5c(c(=O)n(C)c(=O)n5C)n4C)c(OC)c3)C2)cc1` (centres undefined): the growth was 127% (inactive). The same measure, in the same setting: as for `NS(=O)(=O)c1ccc(CCn2c(SCC(=O)N/N=C/c3cccnc3)nc3ccccc3c2=O)cc1`, the figure is 97.3% (inactive); as for `O=C(NNC(=O)c1cccc(Cl)c1)c1ccccc1`, 116% (inactive). On the same count and under the same terms, as for `N=c1nc(N2CCCCC2)cc(N)n1O`, the figure is 106% (inactive). For the compound `Cc1ccc(C)c(NC(=O)c2sc3c(=O)[nH]cnc3c2C)c1`, the growth was 83.3% (inactive).

For the compound `C=CCOC(=O)C1=C(C)NC2=C(C(=O)CCC2)C1c1ccc(F)cc1` (centres undefined), the growth is 103% (inactive). Still for that read-out and setting: as for `COc1ccc(-c2cnc(-c3ccncc3-c3cccc(OC)c3)o2)cc1`, the figure is -44.1% (active); as for `O=C(Nc1ccncc1)C(=O)c1cn(S(=O)(=O)c2cccc(Cl)c2F)c2ccccc12`, 106% (inactive). Consider `Cc1ccccc1Nc1n[nH]c(Cc2ccccc2)n1`, for which the growth is 122% (inactive). Same read-out and setting: in the case of `Oc1ccccc1-c1nnc(COc2ccc(Cl)cc2Cl)o1` it was 67% (inactive). For `CS(=O)(=O)c1ccc(C(=O)N/N=C/c2ccccc2O)cc1`, the growth was 31.2% (inactive). `CCCCCCCCCCCCCCCCCC(=O)OCCCCCCCCCCCCC`: the growth is 121% (inactive). Consider `COc1cc(C2CC(c3ccc(C)cc3)=NN2C=O)ccc1Oc1nc2c(c(=O)n(C)c(=O)n2C)n1C` (centres undefined), for which the growth was 110% (inactive).

With `COc1cc(C2CC(c3ccccc3)=NN2C=O)ccc1Oc1ccnc2cc(Cl)ccc12` (centres undefined), the growth is 101% (inactive). As to `NC(N)=N/N=C/c1ccc(Cl)cc1`, the growth was 77.6% (inactive). On to `O=c1c2cc(Cl)ccc2oc2ccc(OCCCCCN3CCCCC3)cc12`, for which the growth was 10.6% (inactive). In the case of `COc1cc(Cl)cc(-c2nn(C(=O)NCCN3CCOCC3)cc2-c2ccncc2)c1`, the growth was 42.3% (inactive). Consider `COc1ccc2nc3ccccc3c(NCc3ccc(Cl)cc3)c2c1`, for which the growth was -61.9% (active). Same read-out and setting: in the case of `CN1C(=O)N(C)C2C1NN=c1s/c(=C\c3ccc(C(F)(F)F)cc3)c(=O)n12` (centres undefined) it was -0.525% (active); in that of `C=C1C(=O)O[C@H]2[C@H]1CC/C(COC(=O)NCc1cn(C)c3ccccc13)=C\CC[C@@]1(C)O[C@@H]21`, -75.3% (active); in that of `c1csc(-c2cnc3nonc3n2)c1`, 91.3% (inactive). Still for that read-out and setting: as for `Nc1nc(NC2CC2)cc(-c2cccc(Cl)c2Cl)n1`, the figure is 44.1% (inactive).
